According to the supplement of paper PMC4840960:
± gives the standard deviation of the averaged measurements.

Experiments:
[1] = tested on: E18 rat cortical neuron-glia co-culture; assay: fiber score / MBP score (myelination specific beyond OL differentiation) (ratio); higher = more myelination-specific MBP alignment; conditions: treatment time: 8 days (DIV5-DIV13)
How it was run: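 The measure is the ratio of fiber score to MBP score, where fiber score is continuous MBP fiber length per Olig2+ nucleus and MBP score is thresholded MBP area × intensity per Olig2+ nucleus. Primary E18 rat cortical co-cultures received library compounds at 1 or 5 µM in myelination medium from DIV5 to DIV13, then were fixed in 4 % paraformaldehyde and stained for MBP, Olig2 and DAPI before analysis of four 10X fields per well in duplicate wells.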

[2] = tested on: E18 rat cortical neuron-glia co-culture; assay: myelination (MBP fiber length per Olig2+ nucleus), % of 1 µM DAPT response (DMSO = 0) (% of DAPT); higher = more myelination, active = 50 or more; conditions: treatment time: 8 days (DIV5-DIV13)
How it was run: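 The myelination value was the continuous straight MBP fiber length per Olig2+ nucleus, scaled between 0.1 % DMSO (0) and a 1 µM positive control (100). It was measured in primary E18 rat cortical co-cultures treated with library compounds at 1 or 5 µM in myelination medium from DIV5 through DIV13. Cells were fixed in 4 % paraformaldehyde and stained for MBP, Olig2 and DAPI, and four 10X fields per well were imaged in duplicate wells.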

Structure (SMILES) | fiber score / MBP score ([1]; 1 µM) | fiber score / MBP score ([1]; 5 µM) | myelination ([2]; 1 µM) | myelination ([2]; 5 µM)
CC(=O)OCC(=O)NCCCOc1cccc(CN2CCCCC2)c1 [Roxatidine acetate] | 0.727 | 0.706 | -10.7 (inactive) | -14.2 (inactive)
Nc1nc(Cl)nc2c1ncn2[C@@H]1O[C@H](CO)[C@@H](O)[C@H]1O [2-Chloroadenosine] | 0.752 | 0.764 | -12.4 (inactive) | -10.5 (inactive)
CC(COc1ccccc1Cc1ccccc1)N1CCCCC1 (stereo unspecified) [Benproperine] | 0.726 | 0.819 | -8.06 (inactive) | -4.27 (inactive)
N=C(N)N [Guanidine] | 0.765 | 0.71 | -7.42 (inactive) | -8.57 (inactive)
C[C@H]1C[C@H]2[C@@H]3CCC4=CC(=O)C=C[C@]4(C)[C@@]3(Cl)[C@@H](O)C[C@]2(C)[C@@]1(O)C(=O)CO [Beclomethasone] | 0.828 ± 0.36 | 0.822 ± 0.021 | -2.48 (inactive) | -7.92 (inactive)
CO[C@H]1/C=C/O[C@@]2(C)Oc3c(C)c(O)c4c(O)c(c(/C=N/N5CCN(C)CC5)c(O)c4c3C2=O)NC(=O)/C(C)=C\C=C\[C@H](C)[C@H](O)[C@@H](C)[C@@H](O)[C@@H](C)[C@H](OC(C)=O)[C@@H]1C [Rifampicin] | 0.964 | 0.704 | 12.6 (inactive) | -2.96 (inactive)
CC(COc1ccccc1)N(CCCl)Cc1ccccc1 (stereo unspecified) [Phenoxybenzamine] | 0.774 | 0.918 | -14.4 (inactive) | 0.385 (inactive)
CC(C)c1ccc2oc3nc(N)c(C(=O)O)cc3c(=O)c2c1 [Amlexanox] | 0.826 | 1.05 | -13.2 (inactive) | 0.757 (inactive)
c1ccc(-c2ccc(C(c3ccccc3)n3ccnc3)cc2)cc1 (stereo unspecified) [Bifonazole] | 0.241 | 1.22 | -18.8 (inactive) | -26.8 (inactive)
OCCN(CCO)c1nc(N2CCCCC2)c2nc(N(CCO)CCO)nc(N3CCCCC3)c2n1 [Dipyridamole] | 1.01 | 0.523 | 3.14 (inactive) | -17.3 (inactive)
O=c1[nH]c(=O)n(C2CCCO2)cc1F (stereo unspecified) [Tegafur] | 0.967 | 0.729 | -11.7 (inactive) | 34.5 (inactive)
Cc1cccc(Nc2ccccc2C(=O)O)c1C [Mefenamic Acid] | 0.791 | 1.3 | -6.36 (inactive) | 38.7 (inactive)
C=C1/C(=C\C=C2/CCC[C@]3(C)[C@@H]([C@H](C)/C=C/[C@@H](O)C4CC4)CC[C@@H]23)C[C@@H](O)C[C@@H]1O [Calcipotriene] | 0.711 | 0.6 | -43.8 (inactive) | -82.7 (inactive)
CC(C)(C)NC(=O)[C@H]1CC[C@H]2[C@@H]3CC[C@H]4NC(=O)C=C[C@]4(C)[C@H]3CC[C@]12C [Finasteride] | 0.7 | 0.898 | -19.1 (inactive) | -10.7 (inactive)
O=C(O)c1cc(=O)c2c(OCC(O)COc3cccc4oc(C(=O)O)cc(=O)c34)cccc2o1 [Cromolyn Sodium] | 0.501 | 0.409 | -7.17 (inactive) | -12.9 (inactive)
N#Cc1ccc(C(c2ccc(C#N)cc2)n2cncn2)cc1 [letrozole] | 0.937 | 1.09 | -16.4 (inactive) | 2.49 (inactive)
CC(=O)NS(=O)(=O)c1ccc(N)cc1 [Sulfacetamide] | 0.746 | 1.2 | -10.6 (inactive) | 1.76 (inactive)
COc1ccc(CC(C)NCC(O)c2ccc(O)c(NC=O)c2)cc1 (stereo unspecified) [Formoterol] | 0.702 | 0.726 | -12.6 (inactive) | -14.5 (inactive)
CN(C)CCOC(c1ccc(Cl)cc1)c1ccccn1 (stereo unspecified) [Carbinoxamine] | 1.21 | 1.23 | 3.25 (inactive) | 8.5 (inactive)
CCCCCCCCCCC[C@@H](C[C@@H]1OC(=O)[C@H]1CCCCCC)OC(=O)[C@H](CC(C)C)NC=O [Orlistat] | 0.69 | 0.913 | -34.7 (inactive) | 38.7 (inactive)
C=C1/C(=C\C=C2/CCC[C@]3(C)[C@@H]([C@H](C)CCCC(C)(C)O)CC[C@@H]23)C[C@@H](O)C[C@@H]1O [Calcitriol] | 0.737 | 0.531 | -11.1 (inactive) | 6.28 (inactive)
Cc1[nH]c(=O)c(C#N)cc1-c1ccncc1 [Milrinone] | 0.762 | 0.504 | -7.08 (inactive) | -15.7 (inactive)
CCN(CC)CC1CCCCN1CC(=O)N1c2ccccc2C(=O)Nc2cccnc21 (stereo unspecified) [Otenzepad] | 0.774 | 0.692 | -9.61 (inactive) | -15.6 (inactive)
Nc1ccn([C@@H]2CS[C@H](CO)O2)c(=O)n1 [Lamivudine] | 0.832 ± 0.033 | 0.619 ± 0.073 | -7.54 (inactive) | -12.3 (inactive)
CN(C)CC/C=C1/c2ccccc2COc2ccc(CC(=O)O)cc21 [Olopatadine] | 0.791 | 0.936 | -7.93 (inactive) | -5.94 (inactive)

Structure (SMILES) | fiber score / MBP score ([1]; 1 µM) | fiber score / MBP score ([1]; 5 µM) | myelination ([2]; 1 µM) | myelination ([2]; 5 µM)
NS(=O)(=O)c1cc2c(cc1C(F)(F)F)NCNS2(=O)=O [Hydroflumethiazide] | 0.948 | 0.763 | -2.17 (inactive) | -13.7 (inactive)
CCc1oc2ccccc2c1C(=O)c1cc(Br)c(O)c(Br)c1 [Benzbromarone] | 0.764 | 0.919 | -8.31 (inactive) | -9.52 (inactive)
COc1nc(C)nc(Cl)c1NC1=NCCN1 [Moxonidine] | 0.758 | 0.82 | -10.8 (inactive) | -21.6 (inactive)
CC1=C(C(=O)O)N2C(=O)[C@@H](NC(=O)[C@H](N)c3ccccc3)[C@H]2SC1 [Cephalexin] | 0.963 | 0.986 | -2.86 (inactive) | -1.59 (inactive)
CO[C@H]1/C=C/O[C@@]2(C)Oc3c(C)c(O)c4c(O)c(c(/C=N/N5CCN(C6CCCC6)CC5)c(O)c4c3C2=O)NC(=O)/C(C)=C\C=C\[C@H](C)[C@H](O)[C@@H](C)[C@@H](O)[C@@H](C)[C@H](OC(C)=O)[C@@H]1C [Rifapentine] | 0.893 ± 0.081 | 1.12 ± 0.52 | 2.99 (inactive) | 21 (inactive)
NC(=O)c1cccnc1 [Niacinamide] | 0.96 | 0.901 | -7.93 (inactive) | -4.86 (inactive)
CC(=O)Oc1ccccc1C(=O)Nc1ncc([N+](=O)[O-])s1 [Nitazoxanide] | 1.18 | 1.61 | 4.89 (inactive) | 91.6 (active)
Nc1c2c(nc3ccccc13)CCCC2 [Tacrine] | 0.655 | 0.566 | -9.65 (inactive) | -14.9 (inactive)
CN(C)CCCN1c2ccccc2Sc2ccc(Cl)cc21 [Chlorpromazine] | 1.04 | 1.17 | 8.68 (inactive) | -2.13 (inactive)
CO/N=C(\C(=O)N[C@@H]1C(=O)N2C(C(=O)O)=C(COC(C)=O)CS[C@H]12)c1csc(N)n1 [Cefotaxime] | 0.651 | 0.671 | -9.49 (inactive) | -10.3 (inactive)
NCC(=O)CCC(=O)O [Aminolevulinic Acid] | 1.11 | 1.44 | 0.461 (inactive) | 39.4 (inactive)
CCCCNc1cc(C(=O)O)cc(S(N)(=O)=O)c1Oc1ccccc1 [Bumetanide] | 0.846 | 0.859 | -8.01 (inactive) | -11.3 (inactive)
CC(C)NCC(O)c1cc(O)cc(O)c1 (stereo unspecified) [Metaproterenol] | 0.313 | 0.371 | -16.5 (inactive) | -14.3 (inactive)
CCN1CCN(c2cc3c(cc2F)c(=O)c(C(=O)O)cn3C2CC2)CC1 [Enrofloxacin] | 0.94 | 0.516 | -5.04 (inactive) | -19.3 (inactive)
CCCOc1ccc(C(=O)OCCN(CC)CC)cc1N [Proxymetacaine] | 1.15 | 0.433 | 13.3 (inactive) | -12.1 (inactive)
CC(=O)NC[C@H]1CN(c2ccc(N3CCOCC3)c(F)c2)C(=O)O1 [linezolid] | 0.899 | 0.929 | -7.33 (inactive) | 0.414 (inactive)
COc1ccc(CC2c3cc(OC)c(OC)cc3CC[N+]2(C)CCC(=O)OCCCCCOC(=O)CC[N+]2(C)CCc3cc(OC)c(OC)cc3C2Cc2ccc(OC)c(OC)c2)cc1OC (stereo unspecified) [Atracurium] | 0.771 | 0.948 | -11.6 (inactive) | 63.1
C[C@]12CC[C@@H]3c4ccc(O)cc4CC[C@H]3[C@@H]1CC[C@@H]2O [Estradiol] | 0.747 | 0.62 | -24.6 (inactive) | -35.3 (inactive)
CCC1=C(C)CN(C(=O)NCCc2ccc(S(=O)(=O)NC(=O)N[C@H]3CC[C@H](C)CC3)cc2)C1=O [Glimepiride] | 1.06 | 0.96 | -3.14 (inactive) | -10.6 (inactive)
C=C[C@H]1CN2CC[C@H]1C[C@H]2[C@H](O)c1ccnc2ccc(OC)cc12 [Quinine] | 0.921 | 0.644 | -1.48 (inactive) | -11.3 (inactive)
O=c1c(O[C@@H]2O[C@H](CO)[C@@H](O)[C@H](O)[C@H]2O)c(-c2ccc(O)c(O)c2)oc2cc(O)cc(O)c12 [Isoquercitrin] | 1.09 | 0.826 | 1.55 (inactive) | -11.7 (inactive)
CC(=O)/N=c1/sc(S(N)(=O)=O)nn1C [Methazolamide] | 0.875 | 0.672 | -8.24 (inactive) | -24.1 (inactive)
CCOc1ccc2ccccc2c1C(=O)N[C@@H]1C(=O)N2[C@@H]1SC(C)(C)[C@@H]2C(=O)O [Nafcillin] | 1.25 | 0.777 | 4.05 (inactive) | -9.33 (inactive)
OC[C@H]1O[C@@H](Oc2cc(O)cc(/C=C/c3ccc(O)cc3)c2)[C@H](O)[C@@H](O)[C@@H]1O [Polydatin] | 0.578 | 0.769 | -20.3 (inactive) | -3.53 (inactive)
